In PubChem BioAssay:
For some assays here: Measured potencies and affinities stand elsewhere. Activity calls are given as the source filed them. Unless noted, the rule behind the calls is not given here.

Assays:
[1] = antimalarial activity against Dd2 strain (AID 2302;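 active = growth inhibition above 50% at the single 2 µM test dose, taken to imply half-maximal potency below 2 µM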;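 note: 0% = DMSO untreated growth and 100% = chloroquine plus artemisinin killed control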); conditions: P. falciparum Dd2 in RBCs, LDH growth readout, 72 h; at 2 µM; hits give high values
[2] = HepG2 cytotoxicity, primary screen, cytotoxicity control for P. falciparum antimalarial project, cell-based, ATP luminescence (AID 2303;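 active = inhibition above 50%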;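 note: 0% = DMSO wells and 100% = digitonin-killed cells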); conditions: HepG2 viability, 24-48 h, at 10 µM, hits give high values
[3] = target: L-lactate dehydrogenase (Plasmodium falciparum (isolate CDC / Honduras)) (UniProt Q27743); experiment: PfLDH activity inhibition – cell lysate, 3D7 strain, counter-screen for P. falciparum growth inhibition project (AID 2304);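 note: 0% = vehicle and 100% = reference inhibitor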; conditions: P. falciparum 3D7 crude extract, LDH APAD/NBT absorbance; at 2 µM; hits give high values
Chain of L-lactate dehydrogenase (Plasmodium falciparum (isolate CDC / Honduras)) (Q27743 whole entry, looked up): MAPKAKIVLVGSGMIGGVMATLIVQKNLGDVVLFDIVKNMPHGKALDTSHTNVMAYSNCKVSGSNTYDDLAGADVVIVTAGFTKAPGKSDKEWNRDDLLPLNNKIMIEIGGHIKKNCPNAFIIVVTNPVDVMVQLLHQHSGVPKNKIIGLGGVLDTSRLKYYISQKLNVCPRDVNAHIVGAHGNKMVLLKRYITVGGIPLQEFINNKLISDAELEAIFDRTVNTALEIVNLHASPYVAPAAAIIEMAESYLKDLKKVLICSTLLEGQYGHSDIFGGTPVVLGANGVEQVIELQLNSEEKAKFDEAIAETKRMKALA

[4] = inhibition of 3D7 malaria parasite growth – strain 3D7 (AID 2306);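 note: 0% = DMSO wells and 100% = chloroquine plus artemisinin control wells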; conditions: P. falciparum 3D7 erythrocytic growth, LDH absorbance, 72 h; at 2 µM; hits give high values
[5] = target: Calcium-dependent protein kinase 1 (Plasmodium falciparum (isolate 3D7)) (UniProt P62344); experiment: PfCDPK1 kinase inhibitors, biochemical, TCAMS library (AID 1159585; cut-off not given, nearly all actives have IC50 up to about 0.98 µM;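 note: inhibitors leave more ATP so luminescence rises with inhibition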); conditions: recombinant PfCDPK1, Kinase-Glo ATP depletion luminescence
Chain of Calcium-dependent protein kinase 1 (Plasmodium falciparum (isolate 3D7)) (P62344 whole entry, looked up): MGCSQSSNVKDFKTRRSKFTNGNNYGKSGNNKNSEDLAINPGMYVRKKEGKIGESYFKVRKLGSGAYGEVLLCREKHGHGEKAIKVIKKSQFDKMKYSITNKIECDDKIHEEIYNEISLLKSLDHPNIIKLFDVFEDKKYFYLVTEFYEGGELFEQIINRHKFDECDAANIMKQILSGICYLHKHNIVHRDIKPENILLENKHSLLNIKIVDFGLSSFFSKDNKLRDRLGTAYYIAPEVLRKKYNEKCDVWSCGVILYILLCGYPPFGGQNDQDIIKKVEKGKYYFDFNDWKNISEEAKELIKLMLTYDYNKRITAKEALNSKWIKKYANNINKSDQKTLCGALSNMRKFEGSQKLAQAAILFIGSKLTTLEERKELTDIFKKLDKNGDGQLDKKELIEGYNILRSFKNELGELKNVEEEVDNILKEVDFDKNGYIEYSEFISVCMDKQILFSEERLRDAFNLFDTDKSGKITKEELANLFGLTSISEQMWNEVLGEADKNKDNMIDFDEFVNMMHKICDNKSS

[6] = target: Plasmodium falciparum protein kinase 6 (PK6, PF3D7_1337100) (UniProt Q8IDW1); experiment: PfPK6 kinase inhibitors, biochemical, TCAMS library (AID 1159586); conditions: recombinant PfPK6, Kinase-Glo ATP depletion luminescence
Chain of Plasmodium falciparum protein kinase 6 (PK6, PF3D7_1337100) (Q8IDW1 1-305): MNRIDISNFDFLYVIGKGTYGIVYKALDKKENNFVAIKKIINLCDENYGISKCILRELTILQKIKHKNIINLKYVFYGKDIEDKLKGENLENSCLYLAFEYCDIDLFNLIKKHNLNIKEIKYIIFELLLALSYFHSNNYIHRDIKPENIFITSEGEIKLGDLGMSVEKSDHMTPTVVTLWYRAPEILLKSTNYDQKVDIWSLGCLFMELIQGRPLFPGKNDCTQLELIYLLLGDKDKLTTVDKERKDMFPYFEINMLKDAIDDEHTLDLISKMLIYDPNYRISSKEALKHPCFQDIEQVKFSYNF

[7] = target: Protein kinase 7 (PK7), Plasmodium falciparum 3D7 (PF3D7_0213400) (UniProt Q7YTF7); experiment: inhibition of Plasmodium PK7 catalytic activity – biochemical, TCAMS antimalarial set, Kinase-Glo luminescence (AID 1159587); conditions: recombinant PfPK7, Kinase-Glo ATP depletion luminescence
Chain of Protein kinase 7 (PK7), Plasmodium falciparum 3D7 (PF3D7_0213400) (Q7YTF7 1-343): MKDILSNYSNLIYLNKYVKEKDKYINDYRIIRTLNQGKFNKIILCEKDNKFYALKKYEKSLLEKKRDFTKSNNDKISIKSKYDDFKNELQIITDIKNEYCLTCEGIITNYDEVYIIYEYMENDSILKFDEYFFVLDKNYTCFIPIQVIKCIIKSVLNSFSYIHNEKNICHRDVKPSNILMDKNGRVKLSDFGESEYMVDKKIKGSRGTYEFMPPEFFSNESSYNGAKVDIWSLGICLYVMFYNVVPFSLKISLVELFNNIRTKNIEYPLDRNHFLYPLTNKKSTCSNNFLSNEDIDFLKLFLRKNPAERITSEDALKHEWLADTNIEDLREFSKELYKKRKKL

[8] = target: Calcium-dependent protein kinase 4 (Plasmodium falciparum (isolate 3D7)) (UniProt Q8IBS5); experiment: PfCDPK4 kinase inhibitors, biochemical, TCAMS library (AID 1159588; cut-off not given, nearly all actives have IC50 up to about 0.91 µM); conditions: recombinant PfCDPK4, Kinase-Glo ATP depletion luminescence
Chain of Calcium-dependent protein kinase 4 (Plasmodium falciparum (isolate 3D7)) (Q8IBS5 whole entry, looked up): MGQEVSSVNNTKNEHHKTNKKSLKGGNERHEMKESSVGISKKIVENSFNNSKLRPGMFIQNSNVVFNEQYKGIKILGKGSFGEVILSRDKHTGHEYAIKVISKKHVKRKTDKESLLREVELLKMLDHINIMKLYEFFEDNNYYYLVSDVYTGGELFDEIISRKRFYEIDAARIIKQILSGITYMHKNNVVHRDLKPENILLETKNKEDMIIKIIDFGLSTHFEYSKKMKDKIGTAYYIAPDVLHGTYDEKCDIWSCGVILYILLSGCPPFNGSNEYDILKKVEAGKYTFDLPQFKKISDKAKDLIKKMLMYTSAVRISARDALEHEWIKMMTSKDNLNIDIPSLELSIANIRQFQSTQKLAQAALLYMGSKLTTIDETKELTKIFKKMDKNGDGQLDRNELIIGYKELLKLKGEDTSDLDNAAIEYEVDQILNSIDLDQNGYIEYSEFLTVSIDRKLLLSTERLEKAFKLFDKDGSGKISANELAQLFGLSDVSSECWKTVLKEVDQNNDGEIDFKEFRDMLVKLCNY

CC(C)N1CCN(CCCCNc2c3ccccc3nc3ccccc23)CC1
active: growth inhibition [4] 100%
inactive: growth inhibition [1] -4% | inhibition [2] 38% | inhibition [3] -6% | outcome [5] | outcome [6] | outcome [7] | outcome [8]

CN(C)CCCNc1nccc(N(C)c2ccc(NC(=O)Nc3cc(C(F)(F)F)ccc3F)cc2)n1
inactive: growth inhibition [1] 25% | inhibition [3] 2% | outcome [5] | outcome [6] | outcome [7] | outcome [8]
active: inhibition [2] 97% | growth inhibition [4] 93%

COc1cc(C=Cc2ccc3ccccc3n2)cc(Br)c1OCC(=O)N(C)C
inactive: inhibition [2] 28% | inhibition [3] 3% | outcome [5] | outcome [6] | outcome [7] | outcome [8]
active: growth inhibition [1] 87% | growth inhibition [4] 99%

CN1CCN(c2ccnc3ccc(NC(=O)Nc4ccc(-c5ccncc5)c5ccccc45)cc23)CC1
inactive: inhibition [3] -4% | outcome [5] | outcome [6] | outcome [7] | outcome [8]
active: growth inhibition [1] 84% | inhibition [2] 76% | growth inhibition [4] 101%

COc1ccc(N2C(N)=NC(N)=NC2(C)C)cc1OC
inactive: growth inhibition [1] -4% | inhibition [2] 13% | inhibition [3] -2% | outcome [5] | outcome [6] | outcome [7] | outcome [8]
active: growth inhibition [4] 95%

O=C(NCc1cccc(Br)c1)c1ccc(CNC2CCN(Cc3ccccc3)CC2)cc1
active: growth inhibition [4] 100%
inactive: growth inhibition [1] 49% | inhibition [2] 3% | inhibition [3] 4% | outcome [5] | outcome [6] | outcome [7] | outcome [8]

COc1ccc(CNCc2ccc(F)cc2)cc1-c1cccc(S(=O)(=O)NCCN2CCCC2)c1
active: growth inhibition [1] 54% | growth inhibition [4] 101%
inactive: inhibition [2] 43% | inhibition [3] -3% | outcome [5] | outcome [6] | outcome [7] | outcome [8]

Cc1cnc(NCC2CCCCC2)nc1N[C@@H](CC(C)C)C(=O)Nc1ccccc1
active: growth inhibition [1] 55% | growth inhibition [4] 96%
inactive: inhibition [2] 12% | inhibition [3] -2% | outcome [5] | outcome [6] | outcome [7] | outcome [8]

NC(=O)c1cccc(C(=O)Nc2cccc(-c3cccc(-c4nc5ccc(F)cc5[nH]4)c3)c2)c1
active: growth inhibition [1] 73% | growth inhibition [4] 100%
inactive: inhibition [2] 47% | inhibition [3] 1% | outcome [5] | outcome [6] | outcome [7] | outcome [8]

C[C@@H](COc1ccccc1)NCC(O)c1ccc([N+](=O)[O-])c(OCc2ccccc2)c1 (stereo not given in full)
active: growth inhibition [1] 64% | growth inhibition [4] 93%
inactive: inhibition [2] 5% | inhibition [3] 7% | outcome [5] | outcome [6] | outcome [7] | outcome [8]

CN1C(C)(C)CC(NC(=O)c2ccc(-c3nc4cc(Cl)c(Cl)cc4[nH]3)cc2)CC1(C)C
inactive: inhibition [2] 8% | inhibition [3] 4% | outcome [5] | outcome [6] | outcome [7] | outcome [8]
active: growth inhibition [1] 97% | growth inhibition [4] 98%

CCCCOc1c(CCC)cc(Cc2cnc(N)nc2N)cc1CCC
inactive: growth inhibition [1] -2% | inhibition [2] 27% | inhibition [3] 2% | outcome [5] | outcome [6] | outcome [7] | outcome [8]
active: growth inhibition [4] 97%

COc1ccccc1N1CCN(CCCCN(C(=O)Nc2cccc(Cl)c2)C(=O)Nc2cccc(Cl)c2)CC1
active: growth inhibition [1] 65% | growth inhibition [4] 100%
inactive: inhibition [2] 4% | inhibition [3] 7% | outcome [5] | outcome [6] | outcome [7] | outcome [8]

N#Cc1ccc2c(c1)CN(CCC1CCC(NC(=O)c3cc4ccccc4cc3N)CC1)CC2 (stereo not given)
active: growth inhibition [1] 52% | growth inhibition [4] 80%
inactive: inhibition [2] 5% | inhibition [3] -8% | outcome [5] | outcome [6] | outcome [7] | outcome [8]

Cc1cccc2[nH]c(-c3cccc(-c4cccc(NC(=O)NCc5cccc(F)c5)c4)c3)nc12
active: growth inhibition [4] 98%
inactive: growth inhibition [1] 32% | inhibition [2] 11% | inhibition [3] -2% | outcome [5] | outcome [6] | outcome [7] | outcome [8]

Cc1cc2ncn(-c3nccc(NCc4ccc(F)cc4)n3)c2cc1C
active: growth inhibition [1] 83% | growth inhibition [4] 98%
inactive: inhibition [2] 10% | inhibition [3] -2% | outcome [5] | outcome [6] | outcome [7] | outcome [8]

NC1=NC(Cc2ccccc2)(c2ccncc2)C(=O)N1CCCc1ccccc1 (stereo not given)
inactive: growth inhibition [1] 1% | inhibition [2] 1% | inhibition [3] 3% | outcome [5] | outcome [6] | outcome [7] | outcome [8]
active: growth inhibition [4] 86%

O=C(Nc1ccc(N2CCCN(Cc3cccc(F)c3)CC2)cc1)c1cccs1
inactive: inhibition [2] 2% | inhibition [3] 0% | outcome [5] | outcome [6] | outcome [7] | outcome [8]
active: growth inhibition [1] 96% | growth inhibition [4] 96%

O=C(/C=C/c1ccc(Cl)c(Cl)c1)NCCCCCN1CCC(NC(=O)Nc2ccc(F)cc2F)CC1
active: growth inhibition [4] 102%
inactive: growth inhibition [1] 23% | inhibition [2] 14% | inhibition [3] 2% | outcome [5] | outcome [6] | outcome [7] | outcome [8]

NS(=O)(=O)c1ccccc1Nc1nc(Nc2ccc(N3CCOCC3)cc2)nc2c1CCC2
active: growth inhibition [1] 99% | growth inhibition [4] 96%
inactive: inhibition [2] 21% | inhibition [3] -1% | outcome [5] | outcome [6] | outcome [7] | outcome [8]

O=C(/C=C/c1ccc(Cl)c(Cl)c1)NCCCCCN1CCC(c2c[nH]c3c(-c4ccccc4)cccc23)CC1
inactive: growth inhibition [1] 40% | inhibition [3] -2% | outcome [5] | outcome [6] | outcome [7] | outcome [8]
active: inhibition [2] 74% | growth inhibition [4] 99%

Clc1ccc2c(NCc3ccccc3)ccnc2c1
active: growth inhibition [1] 100% | growth inhibition [4] 101%
inactive: inhibition [2] 40% | inhibition [3] 1% | outcome [5] | outcome [6] | outcome [7] | outcome [8]

COc1ccc(CNC2CCN(C)CC2)cc1-c1ccc(S(=O)(=O)NCc2ccccc2)s1
inactive: inhibition [3] 0% | outcome [5] | outcome [6] | outcome [7] | outcome [8]
active: growth inhibition [1] 101% | inhibition [2] 62% | growth inhibition [4] 101%

Brc1ccc(Nc2nc(NCC3CCCO3)c3ccccc3n2)cc1 (stereo not given)
active: growth inhibition [1] 99% | growth inhibition [4] 100%
inactive: inhibition [2] 13% | inhibition [3] -3% | outcome [5] | outcome [6] | outcome [7] | outcome [8]

COC(=O)c1ccccc1COc1ccc(CC2(NC(=O)[C@H](Nc3ccc(C#N)c4ccccc34)C(C)(C)C)CCCC2)cc1
active: growth inhibition [1] 82% | growth inhibition [4] 95%
inactive: inhibition [2] 1% | inhibition [3] 2% | outcome [5] | outcome [6] | outcome [7] | outcome [8]

CCc1ccccc1-c1csc(C(=O)NCC2CCN(Cc3ccc(C(C)(C)C)cc3)C2)c1 (stereo not given)
active: growth inhibition [4] 90%
inactive: growth inhibition [1] 15% | inhibition [2] 25% | inhibition [3] -2% | outcome [5] | outcome [6] | outcome [7] | outcome [8]

CCOc1ccc(NC(=O)c2ccc(NCCCN3CC(C)CC(C)C3)c([N+](=O)[O-])c2)cc1 (stereo not given)
inactive: inhibition [2] 3% | inhibition [3] -4% | outcome [5] | outcome [6] | outcome [7] | outcome [8]
active: growth inhibition [1] 60% | growth inhibition [4] 101%

Cc1[nH]c(C)c(-c2ccc(C(=O)c3ccccc3)cc2)c(=O)c1Br
inactive: inhibition [2] -10% | inhibition [3] 1% | outcome [5] | outcome [6] | outcome [7] | outcome [8]
active: growth inhibition [1] 96% | growth inhibition [4] 95%

CC(C)C[C@H](NC(=O)c1cc2ccccc2s1)C(=O)N[C@H]1CCN(Cc2ccc(I)c(OCCN3CCCC3)c2)C1
inactive: inhibition [2] 3% | inhibition [3] -1% | outcome [5] | outcome [6] | outcome [7] | outcome [8]
active: growth inhibition [1] 88% | growth inhibition [4] 92%

CCOC(=O)c1cncc(/C=C/c2cc(C)cnc2N)c1
active: growth inhibition [4] 86%
inactive: growth inhibition [1] 3% | inhibition [2] 4% | inhibition [3] -4% | outcome [5] | outcome [6] | outcome [7] | outcome [8]

Cc1cc(N(C)C)nc(Nc2ccc(NC(=O)Nc3ccccc3)cc2)n1
active: growth inhibition [1] 100% | growth inhibition [4] 101%
inactive: inhibition [2] 10% | inhibition [3] -2% | outcome [5] | outcome [6] | outcome [7] | outcome [8]

Cc1ncccc1C(=O)Nc1ccc(-c2cccc(-c3nc4c(C)cccc4[nH]3)c2)cc1
active: growth inhibition [4] 95%
inactive: growth inhibition [1] 31% | inhibition [2] 6% | inhibition [3] -5% | outcome [5] | outcome [6] | outcome [7] | outcome [8]

CCN=C1NC2=C(CC(C(C)(C)C)CC2)C2(CCC(C(C)(C)C)CC2)S1 (stereo not given)
active: growth inhibition [1] 99% | growth inhibition [4] 99%
inactive: inhibition [2] 40% | inhibition [3] 4% | outcome [5] | outcome [6] | outcome [7] | outcome [8]

CCCc1ccc(S(=O)(=O)NC2CCN(c3ccnc(Nc4ccc(OC)cc4)n3)C2)cc1 (stereo not given)
active: growth inhibition [4] 89%
inactive: growth inhibition [1] 45% | inhibition [2] 42% | inhibition [3] 0% | outcome [5] | outcome [6] | outcome [7] | outcome [8]

O=C(Nc1ccc2c(c1)CCC2)c1cccc(CN2CCCN(Cc3cccc(O)c3)CC2)c1
active: growth inhibition [4] 91%
inactive: growth inhibition [1] 20% | inhibition [2] 10% | inhibition [3] 0% | outcome [5] | outcome [6] | outcome [7] | outcome [8]

Cc1ccc(C)c(Cn2ccc3nc(N)nc(N)c32)c1
inactive: growth inhibition [1] 3% | inhibition [3] -1% | outcome [5] | outcome [6] | outcome [7] | outcome [8]
active: inhibition [2] 65% | growth inhibition [4] 97%

O=C(N[C@@H](Cc1ccccc1)CN1CCC(Oc2ccc(F)cc2)CC1)c1ccc(OCCCN2CCCCC2)cc1
active: growth inhibition [1] 92% | growth inhibition [4] 102%
inactive: inhibition [2] 38% | inhibition [3] 3% | outcome [5] | outcome [6] | outcome [7] | outcome [8]

O=S(=O)(c1ccc(OCc2ccc(Cl)cc2)cc1)c1cc2c(c(-c3ccc(F)cc3)c1)CCN(CC1CC1)CC2
inactive: growth inhibition [1] 14% | inhibition [2] -5% | inhibition [3] -5% | outcome [5] | outcome [6] | outcome [7] | outcome [8]
active: growth inhibition [4] 84%

Cc1cc(Br)cnc1CCCCN=C1NC(=O)CN1C
inactive: growth inhibition [1] 26% | inhibition [3] 2% | outcome [5] | outcome [6] | outcome [7] | outcome [8]
active: inhibition [2] 63% | growth inhibition [4] 95%

CC(C)(C)c1ccc(S(=O)(=O)Nc2ccccc2Cn2nc(N3CCNCC3)ccc2=O)cc1
inactive: inhibition [2] -5% | inhibition [3] 2% | outcome [5] | outcome [6] | outcome [7] | outcome [8]
active: growth inhibition [1] 97% | growth inhibition [4] 98%
